Experimental data as given in PubChem BioAssay (NCI).
“And” between values parts separate entries of the source, which are not always exact repeats. Identical values can stand only once. This is part of a sample that, as a whole, favours compounds with a hit. Of some 83,000 tested, about 20% had one in any assay.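 For each line, cells grew in 96-well plates with the test compound present at a single concentration for 48 hours.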 The source made the active and inactive calls.

These compounds were tested on ACHN renal (assay: NCI-60 one-dose screen, 48 h (100 = growth as untreated, 0 = no growth, -100 = all killed)). Conditions: 10 µM unless noted.
Description: Growth inhibition of the ACHN human tumor cell line is measured as a screen for anti-cancer activity. Cells are grown in 96 well plates and exposed to the test compound for 48 hours. Compounds are tested at a single concentration, which is 10^-5 M for most compounds. The reported endpoint is percent growth (GI% or GIPRCNT), where numbers from 0 - 100% represent growth inhibition, and numbers from -100% - 0 represent cell death. For example, a value of 40 represents 60% growth inhibition. A value of 0 means no net growth occurred over the course of the experiment. A value of -40 indicates 40% of cells at the beginning of the experiment died by the end of the experiment. A value of -100 means all cells are dead at the end of the experiment.
NCI-60 Human Tumor Cell Lines Screen was performed using the standard one-dose NCI protocol, which is described in more detail at https://dtp.cancer.gov/discovery_development/nci-60/default.htm.
Compounds with GIPRCNT values below 10 were considered active. Activity score was based on GIPRCNT using the following formula: […]
Score is 0 for GIPRCNT values of 100 or above, 50 for GIPRCNT values of 0, and 100 for GIPRCNT values of -100.

Row | SMILES | growth
1 | COCCNC(C)=O | 110% (inactive)
2 | COC(=O)c1nc(=S)[nH]c(C(=O)OC)c1C(=O)c1ccccc1 | 101% (inactive)
3 | CC(C)(C(=O)c1cccnc1)c1cccnc1 | 97.3% (inactive) and 111% (inactive)
4 | CN(C)C(=S)N(C)C | 104% (inactive)
5 | Nc1nc(N)c2cc(S(=O)(=O)c3ccccc3)ccc2n1 | 24% (inactive) and 29.6% (inactive)
6 | Nc1nc(-c2ccccn2)cc(-c2cc(-c3ccccn3)nc(N)n2)n1 | 110% (inactive)
7 | CCOC(C)=N | 104% (inactive)
8 | CC(C)(C)OC(=O)NCCc1ccc(N)cc1 | 105% (inactive)
9 | Nc1ccc(Cl)c(S(=O)(=O)O)c1 | 97.2% (inactive)
10 | Oc1cccnc1CN1CCOCC1 | 106% (inactive) and 97.3% (inactive)
11 | OC(CC(c1ccccc1)c1cccc2ccccc12)(c1ccccc1)c1ccccc1 (stereo not given) | 83.9% (inactive) and 93% (inactive)
12 | O=C(O)C(Cc1ccc(OS(=O)(=O)Cc2ccccc2)cc1)NS(=O)(=O)Cc1ccccc1 (stereo not given) | 105% (inactive) and 101% (inactive)
13 | CCOC(=O)c1ccc(C(=N)N)cc1 | 126% (inactive)
14 | O=c1[nH]c(=O)c2[nH]c(=O)[nH]c2[nH]1 | 101% (inactive)
15 | CN(C=O)c1ccccc1 | 92% (inactive)
16 | CN(C)CC(CN(C)C)C(O)c1ccccc1 (stereo not given) | 105% (inactive)
17 | CC1(CO)CCCC1NCCNC1CCCC1(C)CO (stereo not given) | 105% (inactive) and 100% (inactive)
18 | CCCCC/C(C)=N\NC(N)=S | 92.6% (inactive)
19 | CCC(C)NC(=O)c1ccccc1C (stereo not given) | 95.4% (inactive)
20 | CS(=O)(=O)c1nsc(N)n1 | 107% (inactive)

Row | SMILES | growth
21 | Cc1ccc([N+](=O)[O-])cc1Br | 98.3% (inactive)
22 | COc1cc(Cl)ccc1C | -8.72% (active)
23 | O=C1c2cccnc2-c2ncccc21 | 112% [100 µM] (inactive)
24 | COC(=O)C(Cc1cn(C(C)=O)c2ccccc12)P(=O)(OC)OC (stereo not given) | 100% (inactive)
25 | OCc1cccc(F)c1 | -0.315% (active)
26 | O=C1C=CC[C@H](/C=C/c2ccccc2)O1 | 33.4% (inactive) and -36.3% (active)
27 | CCOC(=O)C1=C(C)NC(C)=C(C(=O)OCC)C1 | 109% (inactive) and 105% (inactive)
28 | O=C(N=C1C(=O)C2(CCCCC2)C2(N=C(c3ccccc3)OC2=O)C12CCCCC2)c1ccccc1 (stereo not given) | 80.5% (inactive)
29 | OCCCc1ccccc1 | 106% (inactive)
30 | C/C(CC(C)C)=N/NC(N)=S | 98.3% (inactive)
31 | CCOC(=O)c1ccc(N2C(=O)C(Cl)(c3ccccc3)C2c2ccco2)cc1 (stereo not given) | 91.9% (inactive)
32 | CCN(CC)C(=S)SCCO | 111% (inactive)
33 | c1ccc2c[n+](Cc3ccc4ccccc4n3)ccc2c1 | 99.8% (inactive)
34 | CCc1ccc(OC(=O)CCl)cc1 | 102% (inactive)
35 | Clc1ccc2sc(-c3ccccc3)nc2c1 | 89.6% (inactive)
36 | Nc1ccccc1SC(CC(=O)c1ccccc1)c1cccc([N+](=O)[O-])c1 (stereo not given) | 90.1% (inactive) and 90.7% (inactive)
37 | O=COCCCc1ccccc1 | 110% (inactive)
38 | CC(=O)Oc1ccc(C(c2ccc(OC(C)=O)cc2)c2ccccn2)cc1 | 82.5% (inactive) and 81.1% (inactive)
39 | CN(C)c1ccc(C(=N)c2ccc(N(C)C)cc2)cc1 | 50.9% (inactive) and 49.9% (inactive)
40 | CC(=O)C[n+]1ccccc1Sc1ccc(Cl)cc1 | 113% (inactive)
